hgDAF12 agonist = H. glycines DAF-12 receptor agonists, primary screen, cell-based, luminescence, HEK293, GAL4 fusion, UAS-luciferase | Nuclear hormone receptor DAF-12 (Heterodera glycines), GAL4 fusion | HEK293 GAL4-hgDAF12 UAS-luciferase reporter, agonist luminescence; normalized to butyrate control | activation, % at 6.8 µM | actives 1.8% (n = 370,000);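 active means activation above a cutoff set at the mean of all screened compounds plus 3 SD, cut at about 10% in these data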;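 further: 0% = DMSO wells and 100% = sodium butyrate wells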
DAX1 inh-1 = DAX1 (NR0B1) inhibitors on StAR promoter, primary screen, cell-based, luminescence, SF-1 (NR5A1), full-length DAX-1 | HEK293T StAR-luciferase reporter, SF-1/DAX-1 repression relief | inhibition, % at 6.8 µM | actives 1.1% (n = 370,000);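 active means inhibition above the mean over all tested compounds plus 3 SD, cut at about 3.6% in these data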;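 further: 0% = DAX-1 cells with DMSO and 100% = cells lacking DAX-1 with DMSO; higher inhibition means more luminescence from relief of DAX-1 repression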
hcDAF-12 act = H. contortus DAF-12 nuclear receptor activators, primary screen, cell-based, luminescence, HEK293, lit1-tk-luc reporter. HEK293 hcDAF-12 lit1-tk-luc reporter; 0% DMSO, 100% Δ7-dafachronic acid. activation, % at 6.8 µM. actives 1.4% (n = 370,000);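 active means activation above the mean of all tested compounds plus 3 SD, cut at about 5.5% in these data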;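 further: 100% = response to 3 µM Δ7-dafachronic acid high control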
Wee1 stabilizer = Wee1 degradation inhibitors, primary screen, cell-based, HeLa, Wee1K328M-luciferase, luminescence; HeLa Luc-Wee1K328M stability; 100% = proteasome inhibitor MG132 effect; reporter increase, % at 5 µM; Wee1-like protein kinase (Homo sapiens), P30291; actives 1.2% (n = 220,000);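 active means activation above the mean of all tested compounds plus 3 SD, set per screening run, cut at about 8.8% in these data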;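 further: cells exposed to compound for 20 h before luminescence read; 0% = DMSO alone and 100% = MG132 at 30 µM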
ssDAF-12 act = S. stercoralis DAF-12 nuclear receptor activators, primary screen, cell-based, luminescence, HEK293, GRIP1 co-expression, lit1-tk-luc; Nuclear hormone receptor DAF-12 (Strongyloides stercoralis); HEK293 ssDAF-12/GRIP1 lit1-tk-luc reporter; % of 3 µM dafachronic acid response; activation, % at 6.8 µM; actives 1% (n = 370,000); AID 652126, 2013;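 active means activation above the mean over all tested compounds plus 3 SD, cut at about 0.9% in these data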;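 further: 0% = DMSO-only wells and 100% = 3 µM delta7-dafachronic acid wells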
DAX1 inh-2 = DAX1 (NR0B1) inhibitors, primary screen, cell-based, HEK293, Gal4-DAX1, luciferase luminescence; Nuclear receptor subfamily 0 group B member 1 (Homo sapiens), P51843; HEK293 Gal4-DAX1 luciferase reporter; inhibition, % at 6.75 µM; actives 0.99% (n = 340,000); AID 504766, 2011;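 active means inhibition above the mean over all tested compounds plus 3 SD, cut at about 4.2% in these data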;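 further: 0% = DAX1-transfected cells with DMSO and 100% = empty-vector control cells with DMSO; inhibition shows as a rise in luminescence from relieved DAX1 repression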
Target sequence (P51843 207-470 limits assumed): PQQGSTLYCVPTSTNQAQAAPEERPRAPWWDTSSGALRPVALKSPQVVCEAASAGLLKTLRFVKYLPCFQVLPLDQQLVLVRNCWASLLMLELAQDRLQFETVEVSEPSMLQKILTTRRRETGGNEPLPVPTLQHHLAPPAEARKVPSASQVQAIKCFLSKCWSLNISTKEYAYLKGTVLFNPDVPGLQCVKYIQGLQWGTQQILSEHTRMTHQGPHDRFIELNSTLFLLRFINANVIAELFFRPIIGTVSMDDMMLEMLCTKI
The depositor's hits bear a star; / = no result given. Rows were chosen to be rich in hits. Some 4.6% of all compounds tested hit in one or more screens of this group.

SMILES	hgDAF12 agonist	DAX1 inh-1	hcDAF-12 act	Wee1 stabilizer	ssDAF-12 act	DAX1 inh-2
COC(=O)c1ccc(C2NC(C(=O)O)CS2)cc1 (centres undefined)	4	-1	0	-1	-1	4.6*
CC(C)(C)OC(=O)[C@H](Cc1ccccc1)NCC(=O)OCc1ccc(C(=O)NCc2ccccc2)cc1	-3	-1	-2	/	0	/
Oc1oc(-c2ccc(Br)cc2)nc1/C=N/c1ccccn1	13*	1	1	0	0	2
CC(C)(C)c1ccc(/C=N/Nc2cccc(C(=O)O)c2)cc1	12*	4.0*	4	-2	-1	-4
COc1ccccc1NS(=O)(=O)c1ccc(C(=O)NCC(c2ccccc2OC)N2CCCC2)cc1 (centres undefined)	-1	3	-2	/	-1	0
CCOC(=O)c1[nH]c2ccc(OC)cc2c1NC(=O)c1ccccc1C(=O)O	5	1	2	/	0	4.3*
Cc1ccnc(NC(=O)CNC(=O)c2ccc(C)s2)c1	10	4.0*	3	/	0	2
COc1ccc(C(=O)CN2C(=O)c3ccccc3C2=O)cc1	2	0	0	1	1.5*	/
COc1ccc2cc(CCOC3CCCCO3)ncc2c1 (centres undefined)	9	2	6.5*	/	0	2
Cc1ccc2nc(NC(=O)COC(=O)c3ccccn3)sc2c1	3	1	4	9.3*	0	1
O=C(Nc1nccs1)C1(C(=O)C2CC2)CC(c2ccccn2)=NO1 (centres undefined)	6	1	3	/	1.0*	/
Cn1c(/N=C/c2ccc3c(c2)OCO3)nc2ccccc21	1	0	5.9*	0	-1	0
CN(C)CCN1CCN(C2CN(CCc3ccccc3)S(=O)(=O)C2)CC1 (centres undefined)	-1	1	-1	/	-1	/
CC(C)c1nc(N2CCN(C(=O)c3ccccc3)CC2)c(C#N)c2c1COC(C)(C)C2	-2	0	-1	0	-2	-1
CCn1cc(C(=O)NCCc2ccccc2)c(=O)c2cc(S(=O)(=O)N3CCCC3)ccc21	1	-1	-2	9.4*	-1	-1
CCn1c(=O)c2cc(C(=O)Nc3ccc(OC)cc3OC)sc2c2ccccc21	0	0	-1	-2	-1	4.2*
O=C(O)c1ccc(COc2ccc3ccccc3c2)o1	10*	2	3	4	-1	-1
CC(=O)Nc1cc(-c2ccccc2Cl)cn2c(-c3ccc(S(C)(=O)=O)cc3)cnc12	2	-2	-1	/	-1	/
CCOc1ccc(-c2ccc(SCc3ccccn3)nn2)cc1	10	1	4	-1	-2	0
O=C(Nc1ccc(NC(=O)c2cc3ccccc3o2)cc1)c1ccco1	-2	0	-3	/	-2	-1
CN=c1scc(-c2ccco2)n1/N=C/c1ccc(O)c(O)c1	17*	2	8.4*	1	0	-1
O=C1CCCC(=O)C1=C1SCCCS1	0	0	1	-2	-1	4.5*
Cn1c(=O)n(C)c2cc(S(=O)(=O)O)ccc21	3	0	2	9.0*	-1	1
CCOc1ccc(NC(=O)c2ccncc2)cc1	0	0	1	0	-1	4
C/C(=N\Nc1c(Cl)c(Cl)nc(C(=O)O)c1Cl)c1ccc(O)cc1	-1	0	-1	/	-1	0
SMILES	hgDAF12 agonist	DAX1 inh-1	hcDAF-12 act	Wee1 stabilizer	ssDAF-12 act	DAX1 inh-2
C/C(=N/NC(=O)c1ccc(Br)o1)c1cccs1	7	3.7*	1	/	0	1
CNC(=O)CC1C(=O)N(c2ccc(Cl)cc2)C(=S)N1NC(=O)c1cccc(F)c1 (centres undefined)	3	0	0	/	0	0
Oc1ccc(/C=N/Nc2ccc(C(F)(F)F)cn2)cc1	9	4.4*	3	1	0	0
O=C(O)C1(c2ccccc2)CCN(S(=O)(=O)c2ccccc2)CC1	0	0	0	/	1.0*	0
COC(=O)[C@]12CCCCC=C1N(Cc1cccc3ccccc13)C(=O)[C@H](CC(=O)NCc1ccc(OC)c(OC)c1)C2	-16	-8	-6	/	-3	/
O=S1(=O)c2ccc(Br)cc2OC[C@@H](c2ccccc2)N1Cc1cn(CCC2OCCO2)nn1	0	-2	-2	/	-1	/
CC(C)(C)N1C(=O)c2ccccc2NC(=O)N1Cc1ccc(Br)cc1	1	0	4	0	-1	0
COC(=O)C(C)Nc1cccc(Br)c1 (centres undefined)	-1	0	0	0	-2	0
CC(NC(=O)COC(=O)C1(C)CC1(Cl)Cl)c1ccccc1 (centres undefined)	0	3.6*	-1	/	-1	2
O=[N+]([O-])c1ccccc1N=NNc1ccccc1	3	0	3	/	1.6*	0
c1ccc(-c2cc3ccccc3cn2)cc1	10	2	6.2*	/	1	3
COC(=O)c1ccc(NC(=O)CN(c2ccc(OC)cc2)S(C)(=O)=O)cc1	12*	1	3	4	-1	0
Fc1cccc(Cl)c1CNC(c1ccccc1)c1ccccc1	1	0	1	9.1*	-1	-1
COc1ccc(N(Cc2nnc3n2CCCCC3)C(=O)Nc2ccccc2)cc1	2	0	-1	1	0	0
CCOC(=O)c1nn(-c2ccccc2)cc1O	0	1	1	0	-1	1
C[C@@H]1CN([C@H](C)CO)C(=O)CCCn2nncc2CO[C@H]1CN(C)Cc1cccnc1	4	2	0	/	-1	2
COC(=O)N(C)C[C@@H]1OCc2ccccc2-c2c(n(C)c3ccccc23)C(=O)N([C@H](C)CO)C[C@@H]1C	-3	3.8*	0	/	-1	1
COc1ccc(CC(=O)NNC(=O)c2nn(Cc3ccccc3)c(=O)c3ccccc23)cc1OC	4	1	-1	2	-1	5.1*
Cc1ccc(-c2cc(-c3nnc4sc(COc5ccccc5)nn34)[nH]n2)cc1	0	0	-3	/	-1	/
COc1ccc(OC)c2sc(N3CCc4ccccc4C3)nc12	1	-1	0	6	-1	-1

Compound activity deposited in PubChem by The Scripps Research Institute Molecular Screening Center.
